The assay relates to primary human hepatic stellate cells (donor 1). Briefly: scaled lipid accumulation score (0 = DMSO-like, 1 = nortriptyline-like); higher = stronger HSC inactivation (lipid re-accumulation), active = hit call of the paper. The conditions noted are these: 48 h.
Where [1] appears, read: library stock concentration: 1 mM.
The mark [2] stands for this setting: library stock concentration: 10 mM.
Setting [3] is: library stock concentration: 80 uM.
Where [4] appears, read: library stock concentration: 400 uM.
The mark [5] stands for this setting: library stock concentration: 2 mM.
[6] abbreviates: library stock concentration: 3.33 mM.

“And” between values parts separate entries of the source, which are not always exact repeats. Identical values can stand only once. Counter-ions that a name gives are not always drawn. In all, about 5,800 compounds went through this assay and about 620 (11%) showed activity. The full list was thinned out, with actives kept by preference. Unmarked numbers belong to inactive results.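 Rule for the calls: active = score above a cut-off or among the top three wells of a plate; in these data no inactive exceeds 0.85.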 Some results are limits rather than exact numbers.

Consider `CCCCC[C@H](O)C/C=C1/C(=O)C=C[C@@H]1C/C=C\CCCC(=O)O` [D12-Prostaglandin J2], for which the “scaled lipid accumulation score” value under setting [1] was not above -0.021.

With `CC(=N)NCc1cccc(CN)c1` [1400W dihydrochloride], the “scaled lipid accumulation score” value under setting [2] was not above -0.006.

For `Cc1oc(S(=O)(=O)N2CCCCC2)cc1NC(=O)Nc1ccccc1`, the “scaled lipid accumulation score” value under setting [1] was not above 0. As to `Cc1cc(/N=N/c2cc(S(=O)(=O)O)c(C)cc2C)c(N)cc1O` [Ischemin], the “scaled lipid accumulation score” value under setting [3] is not above 0, the “scaled lipid accumulation score” value under setting [4] is not above 0, the “scaled lipid accumulation score” value under setting [5] was not above 0 and the “scaled lipid accumulation score” value under setting [2] is not above 0. Take `COC(=O)CC(NC(=O)C(C)NC(=O)C(NC(=O)OCc1ccccc1)C(C)C)C(=O)CF` (centres undefined): the “scaled lipid accumulation score” value is not above 0 under setting [6] and 0.101 under setting [2]. `Cc1cc(C)c(S(=O)(=O)Nc2ccccc2C(F)(F)F)c(C)c1`: under setting [2], the “scaled lipid accumulation score” value was 0.002. With `CC/C=C\C/C=C\C/C=C\C/C=C\C/C=C\CCCC(=O)O` [Eicosapentaenoic acid (20:5 n-3)], under setting [1], the “scaled lipid accumulation score” value was 0.009. For the molecule `CC/C=C\C/C=C\C/C=C\C/C=C\C/C=C\CCCC(=O)O` [Eicosapentaenoic Acid], the “scaled lipid accumulation score” value under setting [1] is 0.001. With `CCCC[C@H](CCC(=O)O)NC(=O)CCCCCCc1ccccc1`, the “scaled lipid accumulation score” value under setting [1] is not above 0. As to `CCCCCCCCCCCCCCCC(=O)OCC(COP(=O)(O)O)OC(=O)CCCCCCCCCCCCCCC` (centres undefined) [Dipalmitoylphosphatidic acid], under setting [1], the “scaled lipid accumulation score” value is not above -0.021. Consider `CC1(C)CCC(c2ccc(Cl)cc2)=C(CN2CCN(c3ccc(C(=O)NS(=O)(=O)c4ccc(N[C@H](CCN5CCOCC5)CSc5ccccc5)c(S(=O)(=O)C(F)(F)F)c4)cc3)CC2)C1` [ABT-263 (Navitoclax)], for which the “scaled lipid accumulation score” value is, setting by setting: under setting [6], 0.024; under setting [2], 0.048. Turning to `Cc1cnc(Nc2ccc(F)cc2Cl)nc1-c1c[nH]c(C(=O)N[C@H](CO)c2cccc(Cl)c2)c1`, the “scaled lipid accumulation score” value under setting [3] is not above -0.001, the “scaled lipid accumulation score” value under setting [4] was not above -0.001, the “scaled lipid accumulation score” value under setting [5] is not above -0.001 and the “scaled lipid accumulation score” value under setting [2] is not above -0.001.

In the case of `CC(C)c1cc(-c2n[nH]c(=O)n2-c2ccc3c(ccn3C)c2)c(O)cc1O` [Ganetespib] [listing 1 of 2 here], the “scaled lipid accumulation score” value runs as follows: under setting [5], 0.915 (active); under setting [2], 0.885 (active). On to `CC(C)c1cc(-c2n[nH]c(=O)n2-c2ccc3c(ccn3C)c2)c(O)cc1O` [Ganetespib] [listing 2 of 2 here], for which the “scaled lipid accumulation score” value under setting [3] is 0.602 and the “scaled lipid accumulation score” value under setting [4] was 0.802. In the case of `Cc1cc(NC(=O)Nc2ccc3c(ccn3C)c2)sn1`, the “scaled lipid accumulation score” value under setting [2] is 0.129. As for `CC(C)c1cc(-c2n[nH]c(=O)n2-c2ccc3c(ccn3C)c2)c(O)cc1O` [Ganetespib (STA-9090)], the “scaled lipid accumulation score” value is, setting by setting: under setting [6], 0.691; under setting [2], 0.649. In the case of `CCCCCCCCCCCCCCP(=O)(O)O` [Tetradecyl Phosphonate], the “scaled lipid accumulation score” value under setting [1] is not above 0.

On to `CN(C)C(=O)[C@H](O)[C@H](Cc1ccccc1)NC(=O)c1cc2cc(Cl)ccc2[nH]1`, for which the “scaled lipid accumulation score” value under setting [6] was 0.007; the “scaled lipid accumulation score” value under setting [2] is ≤ 0 and 0.127. Turning to `COc1ccccc1C1(O)CCN(CCCn2c3ccccc3c3ccccc32)CC1` [NNC 05-2090 hydrochloride], the “scaled lipid accumulation score” value under setting [2] is 0.491. As to `O=c1[nH]c2ccccc2n1CCCN1CCN(C(c2ccccc2)c2ccccc2)CC1` [Oxatomide], the “scaled lipid accumulation score” value (library stock concentration: 4.7 mM) was 0.191. For the molecule `C[C@@H]1CN(CCCn2c3ccccc3c3ccccc32)C[C@H](C)N1.Cl.Cl` [Rimcazole dihydrochloride], the “scaled lipid accumulation score” value under setting [2] is 1.34 (active).

As for `Cc1ccc2c(=O)c3ccccc3n(CCCN)c2c1C`, the “scaled lipid accumulation score” value under setting [2] was 0.501.

As to `CCCCCCCCNC(=O)Cc1c(C)n(C(=O)c2ccc(Cl)cc2)c2ccc(OC)cc12` [Indomethacin N-octyl amide], the “scaled lipid accumulation score” value under setting [1] was not above 0. Consider `O=C(O)/C=C/CCCCCCCCC(=O)O` [Traumatic Acid], for which the “scaled lipid accumulation score” value under setting [1] is not above 0.

As to `O=C1Nc2ccc(I)cc2C1=Cc1cc(Br)c(O)c(Br)c1`, the “scaled lipid accumulation score” value was not above 0 under setting [6] and 0.083 under setting [2]. Turning to `CCCCCCCC(=O)CC[C@@H]1[C@@H](C/C=C\CCCC(=O)O)[C@@H](O)C[C@H]1O` [Unoprostone], the “scaled lipid accumulation score” value under setting [1] is not above 0. Still for that read-out and setting: the result for `O=C(O)CCC/C=C\C[C@@H]1[C@@H](/C=C/C(=O)COc2cccc(C(F)(F)F)c2)[C@H](O)C[C@@H]1O` [15-keto Fluprostenol] reads not above 0.

Consider `COc1ccc(-n2nc(C(N)=O)c3c2C(=O)N(c2ccc(N4CCCCC4=O)cc2)CC3)cc1` [Apixaban], for which the “scaled lipid accumulation score” value is, setting by setting: under setting [6], not above 0; under setting [2], not above 0. As for `O=c1onc2cnc3ccccc3n12`, the “scaled lipid accumulation score” value under setting [2] is 1.01 (active).

Regarding `CC(C)CCC[C@@H](C)[C@H]1CC[C@H]2[C@@H]3CC(=O)[C@@]4(O)C[C@@H](O)CC[C@]4(C)[C@H]3CC[C@]12C` [5.alpha.-hydroxy-6-keto Cholesterol], the “scaled lipid accumulation score” value under setting [1] is not above 0. Regarding `O=C(O)c1ccccc1` [Benzoic Acid], the “scaled lipid accumulation score” value under setting [6] was not above 0 and the “scaled lipid accumulation score” value under setting [2] was 0.005.

On to `O=c1c2ccccc2oc2ccccc12` [Xanthone], for which the “scaled lipid accumulation score” value runs as follows: under setting [6], not above 0; under setting [2], not above 0. As to `O=c1c(-c2ccccc2)c1-c1ccccc1` [diphenylcyclopropenone], under setting [2], the “scaled lipid accumulation score” value is 1.25 (active). For the molecule `O=C(O)c1ccccc1` [Benzoic acid], the “scaled lipid accumulation score” value (library stock concentration: 16.4 mM) is not above 0. For `Cc1ccccc1N1CCN(S(=O)(=O)C[C@]23CC[C@H](C[C@@H]2NC(=O)[C@@H](N)CCS(C)(=O)=O)C3(C)C)CC1` [L-368,899 hydrochloride], the “scaled lipid accumulation score” value under setting [2] is 0.107. Consider `O=P(O)(O)OC1[C@H](OP(=O)(O)O)[C@H](O)C(O)[C@H](O)[C@H]1OP(=O)(O)O` (stereo partly drawn) [D-myo-Inositol-1,2,6-triphosphate (sodium salt)], for which the “scaled lipid accumulation score” value under setting [1] is 0.004. `CCNC(=O)C1=C(c2ccc(OC)cc2)C(=C2C=C(Cl)C(O)=CC2=O)NN1`: under setting [2], the “scaled lipid accumulation score” value was 0.897 (active). Consider `CCNC(=O)c1[nH]nc(-c2cc(Cl)c(O)cc2O)c1-c1ccc(OC)cc1`, for which the “scaled lipid accumulation score” value under setting [6] is 0.6. Take `N=C(N)SCCC[C@H](N)C(=O)O` [Thioarginine (hydrobromide)]: the “scaled lipid accumulation score” value under setting [1] was not above 0. As to `NCC(O)CC(=O)O` (centres undefined) [Aminohydroxybutyric acid], under setting [2], the “scaled lipid accumulation score” value is 0.017. Still for that read-out and setting: the figure for `CN1CCN(c2ccc(OC(F)(F)F)c(Nc3ncc4c(n3)-c3c(c(C(N)=O)nn3CCO)CC4)c2)CC1` [listing 1 of 2 here] is 0.879 (active). In the case of `CNC(=O)c1nn(C)c2c1C(C)(C)Cc1cnc(Nc3ccc(N4CCN(C)CC4)cc3)nc1-2`, the “scaled lipid accumulation score” value was 0.148 under setting [6] and not above 0 under setting [2].

With `CN1CCN(c2ccc(OC(F)(F)F)c(Nc3ncc4c(n3)-c3c(c(C(N)=O)nn3CCO)CC4)c2)CC1` [listing 2 of 2 here], the “scaled lipid accumulation score” value is, setting by setting: under setting [3], not above 0; under setting [4], not above 0; under setting [5], 0.15; under setting [6], not above -0.009; under setting [2], 0.668.

Source of the values: the supplement of paper PMC9135407.
